{
  "source": "the supplement of paper PMC8728848",
  "binders": {"B1": {"name": "B1567 (Bifidobacterium sp) (protein)", "chain": "MKFTTAKKAVALTGAVAMLVSVAACGSDSGKSSQPAQDSDVKEITVWAWEPSLTQVAKDFEKETGIKVDLKNVGTNTKEYTQLDNAIEAGSGAPDVAQVEYYAVPQYAIKGNLLDITDKTSGYKDFYTPGPWASVQFAGKVYGLPMDSGPMAFFYNKEVFDKAGVDAEQIKTWDQYYDAAKKIHALGDNYYITSDTGDAGFFDSMTWLAGAKPFQTSSDGSEVTVNLTEDKGVKTFTDFWQKLLDEGLLDTKTAGWSEDWFKGMVDGTIASLFTGAWMPANLANSAADGAGKWRVTQMPTADGSTTNSENGGSSLAVLASTKKADAAYQFIEYANHGAGVATRVAGGAFPADKASLEKDSFKNATTVKNADGQDVDYFGGQKYNEVLAQAAENVSSGYQFLPFEVKARTIFGDYFGKSYTGDQKLSDGVAAWQKALQDYGKDQGFTVK"}},
  "test_in_all_cases": "glycan array binding signal (z-score within array); higher = stronger binding",
  "conditions_in_all_cases": "glycan notation: IUPAC condensed, linker removed",
  "key": {"[1]": {"target": "Fuc(a1-2)Gal(b1-3)GalNAc(a1-3)[Fuc(a1-2)]Gal(b1-4)Glc", "how_it_was_run": "(§1)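 Glycan array data were curated from 3228 arrays in the Consortium for Functional Glycomics database and kept only where the protein sequence was available. Glycan names were converted to IUPAC-condensed notation, and columns mapping to the same glycan were averaged. The binding signal is a within-array Z-score, averaged across arrays of the same protein sequence at different concentrations or buffers and across linkers. Negative Z-scores can be read as non-binding.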"}, "[2]": {"target": "Fuc(a1-2)Gal(b1-3)[Fuc(a1-4)]GlcNAc(b1-2)Man(a1-3)[Fuc(a1-2)Gal(b1-3)[Fuc(a1-4)]GlcNAc(b1-2)Man(a1-6)]Man(b1-4)GlcNAc(b1-4)[Fuc(a1-6)]GlcNAc(b1-4)[Fuc(a1-6)]GlcNAc", "how_it_was_run": "as §1"}, "Fuc(a1-2)Gal(b1-4)Glc6S": {"target": "Fuc(a1-2)Gal(b1-4)Glc6S", "how_it_was_run": "as §1"}, "[3]": {"target": "Fuc(a1-2)Gal(b1-4)GlcNAc(b1-3)GalNAc", "how_it_was_run": "as §1"}, "[4]": {"target": "Fuc(a1-2)Gal(b1-4)[Fuc(a1-3)]GlcNAc(b1-3)Gal(b1-4)[Fuc(a1-3)]GlcNAc", "how_it_was_run": "as §1"}, "[5]": {"target": "Fuc(a1-2)[Gal(a1-3)]Gal(b1-3)GlcNAc(b1-3)GalNAc", "how_it_was_run": "as §1"}, "[6]": {"target": "Fuc(a1-2)[GalNAc(a1-3)]Gal(b1-4)GlcNAc(b1-2)Man(a1-3)[Fuc(a1-2)[GalNAc(a1-3)]Gal(b1-4)GlcNAc(b1-2)Man(a1-6)]Man(b1-4)GlcNAc(b1-4)GlcNAc", "how_it_was_run": "as §1"}, "[7]": {"target": "Fuc(a1-3)[Gal(b1-4)]GlcNAc(b1-6)[Gal(b1-3)GlcNAc(b1-3)]Gal(b1-4)Glc", "how_it_was_run": "as §1"}, "Fuc(a1-4)GlcNAc": {"target": "Fuc(a1-4)GlcNAc", "how_it_was_run": "as §1"}, "Gal(a1-3)Gal(b1-3)GlcNAc": {"target": "Gal(a1-3)Gal(b1-3)GlcNAc", "how_it_was_run": "as §1"}, "[8]": {"target": "Gal(a1-4)Gal(b1-4)GlcNAc(b1-2)Man(a1-3)[Gal(a1-4)Gal(b1-4)GlcNAc(b1-2)Man(a1-6)]Man(b1-4)GlcNAc(b1-4)GlcNAc", "how_it_was_run": "as §1"}, "[9]": {"target": "Gal(b1-3)GalNAc(a1-3)[Fuc(a1-2)]Gal(b1-4)Glc", "how_it_was_run": "as §1"}, "Gal(b1-3)GlcNAc(b1-2)Man": {"target": "Gal(b1-3)GlcNAc(b1-2)Man", "how_it_was_run": "as §1"}, "[10]": {"target": "Gal(b1-3)[GlcNAc(b1-6)]GalNAc", "how_it_was_run": "as §1"}, "[11]": {"target": "Gal(b1-3)[Neu5Ac(a2-6)]GlcNAc(b1-4)Gal(b1-4)Glc", "how_it_was_run": "as §1"}, "[12]": {"target": "Gal(b1-4)GalNAc(b1-3)[Fuc(a1-2)]Gal(b1-4)GlcNAc", "how_it_was_run": "as §1"}, "Gal(b1-4)GlcNAc(b1-2)Man": {"target": "Gal(b1-4)GlcNAc(b1-2)Man", "how_it_was_run": "as §1"}, "[13]": {"target": "Gal(b1-4)GlcNAc(b1-2)Man(a1-6)Man(b1-4)GlcNAc(b1-4)GlcNAc", "how_it_was_run": "as §1"}, "[14]": {"target": "Gal(b1-4)GlcNAc(b1-2)[Gal(b1-4)GlcNAc(b1-6)]Man(a1-6)[GlcNAc(b1-4)][Gal(b1-4)GlcNAc(b1-2)Man(a1-3)]Man(b1-4)GlcNAc(b1-4)GlcNAc", "how_it_was_run": "as §1"}, "[15]": {"target": "Gal(b1-4)GlcNAc(b1-3)Gal(b1-4)Glc", "how_it_was_run": "as §1"}, "[16]": {"target": "Gal(b1-4)GlcNAc(b1-3)Gal(b1-4)GlcNAc", "how_it_was_run": "as §1"}, "[17]": {"target": "Gal(b1-4)GlcNAc(b1-3)Gal(b1-4)GlcNAc(b1-3)Gal(b1-4)GlcNAc", "how_it_was_run": "as §1"}, "[18]": {"target": "Gal(b1-4)GlcNAc(b1-3)Gal(b1-4)GlcNAc(b1-3)Gal(b1-4)GlcNAc(b1-2)Man(a1-3)[Gal(b1-4)GlcNAc(b1-3)Gal(b1-4)GlcNAc(b1-3)Gal(b1-4)GlcNAc(b1-2)Man(a1-6)]Man(b1-4)GlcNAc(b1-4)GlcNAc", "how_it_was_run": "as §1"}, "[19]": {"target": "Gal(b1-4)GlcNAc(b1-3)Gal(b1-4)GlcNAc(b1-3)Gal(b1-4)GlcNAc(b1-2)Man(a1-3)[Gal(b1-4)GlcNAc(b1-3)Gal(b1-4)GlcNAc(b1-3)Gal(b1-4)GlcNAc(b1-2)Man(a1-6)]Man(b1-4)GlcNAc(b1-4)[Fuc(a1-6)]GlcNAc", "how_it_was_run": "as §1"}, "[20]": {"target": "Gal(b1-4)GlcNAc(b1-3)Gal(b1-4)GlcNAc(b1-3)Gal(b1-4)GlcNAc(b1-2)[Gal(b1-4)GlcNAc(b1-3)Gal(b1-4)GlcNAc(b1-3)Gal(b1-4)GlcNAc(b1-6)]Man(a1-6)[Gal(b1-4)GlcNAc(b1-3)Gal(b1-4)GlcNAc(b1-3)Gal(b1-4)GlcNAc(b1-2)Man(a1-3)]Man(b1-4)GlcNAc(b1-4)[Fuc(a1-6)]GlcNAc", "how_it_was_run": "as §1"}, "[21]": {"target": "Gal(b1-4)GlcNAc(b1-3)Gal(b1-4)GlcNAc(b1-3)Gal(b1-4)GlcNAc(b1-3)Gal(b1-4)GlcNAc(b1-2)[Gal(b1-4)GlcNAc(b1-3)Gal(b1-4)GlcNAc(b1-3)Gal(b1-4)GlcNAc(b1-3)Gal(b1-4)GlcNAc(b1-6)]Man(a1-6)[Gal(b1-4)GlcNAc(b1-3)Gal(b1-4)GlcNAc(b1-3)Gal(b1-4)GlcNAc(b1-3)Gal(b1-4)GlcNAc(b1-2)Man(a1-3)]Man(b1-4)GlcNAc(b1-4)[Fuc(a1-6)]GlcNAc", "how_it_was_run": "as §1"}, "[22]": {"target": "Gal(b1-4)GlcNAc(b1-3)Gal(b1-4)GlcNAc(b1-3)Gal(b1-4)GlcNAc(b1-3)Gal(b1-4)GlcNAc(b1-3)Gal(b1-4)GlcNAc(b1-3)Gal(b1-4)GlcNAc(b1-2)Man(a1-3)[Gal(b1-4)GlcNAc(b1-3)Gal(b1-4)GlcNAc(b1-3)Gal(b1-4)GlcNAc(b1-3)Gal(b1-4)GlcNAc(b1-3)Gal(b1-4)GlcNAc(b1-3)Gal(b1-4)GlcNAc(b1-2)Man(a1-6)]Man(b1-4)GlcNAc(b1-4)GlcNAc", "how_it_was_run": "as §1"}, "[23]": {"target": "Gal(b1-4)GlcNAc(b1-3)Gal(b1-4)[Fuc(a1-3)]GlcNAc(b1-3)Gal(b1-4)[Fuc(a1-3)]GlcNAc", "how_it_was_run": "as §1"}, "Gal(b1-6)Gal": {"target": "Gal(b1-6)Gal", "how_it_was_run": "as §1"}, "Gal3S(b1-4)Glc": {"target": "Gal3S(b1-4)Glc", "how_it_was_run": "as §1"}},
  "note": "The sample as a whole holds a higher share of the strongest signals than the screen did.",
  "data": [
    {"binder": "B1", "values": [
      {"measurement": "glycan array binding signal (z-score)", "setting": "[1]", "result": -0.161},
      {"measurement": "glycan array binding signal (z-score)", "setting": "[2]", "result": -0.08},
      {"measurement": "glycan array binding signal (z-score)", "setting": "Fuc(a1-2)Gal(b1-4)Glc6S", "result": -0.184},
      {"measurement": "glycan array binding signal (z-score)", "setting": "[3]", "result": -0.127},
      {"measurement": "glycan array binding signal (z-score)", "setting": "[4]", "result": -0.104},
      {"measurement": "glycan array binding signal (z-score)", "setting": "[5]", "result": -0.097},
      {"measurement": "glycan array binding signal (z-score)", "setting": "[6]", "result": 0.019},
      {"measurement": "glycan array binding signal (z-score)", "setting": "[7]", "result": -0.15},
      {"measurement": "glycan array binding signal (z-score)", "setting": "Fuc(a1-4)GlcNAc", "result": -0.077},
      {"measurement": "glycan array binding signal (z-score)", "setting": "Gal(a1-3)Gal(b1-3)GlcNAc", "result": -0.129},
      {"measurement": "glycan array binding signal (z-score)", "setting": "[8]", "result": 0.067},
      {"measurement": "glycan array binding signal (z-score)", "setting": "[9]", "result": -0.013},
      {"measurement": "glycan array binding signal (z-score)", "setting": "Gal(b1-3)GlcNAc(b1-2)Man", "result": 0.008},
      {"measurement": "glycan array binding signal (z-score)", "setting": "[10]", "result": -0.138},
      {"measurement": "glycan array binding signal (z-score)", "setting": "[11]", "result": -0.133},
      {"measurement": "glycan array binding signal (z-score)", "setting": "[12]", "result": -0.08},
      {"measurement": "glycan array binding signal (z-score)", "setting": "Gal(b1-4)GlcNAc(b1-2)Man", "result": -0.12},
      {"measurement": "glycan array binding signal (z-score)", "setting": "[13]", "result": -0.101},
      {"measurement": "glycan array binding signal (z-score)", "setting": "[14]", "result": -0.145},
      {"measurement": "glycan array binding signal (z-score)", "setting": "[15]", "result": 14.9},
      {"measurement": "glycan array binding signal (z-score)", "setting": "[16]", "result": 0.588},
      {"measurement": "glycan array binding signal (z-score)", "setting": "[17]", "result": 1.4},
      {"measurement": "glycan array binding signal (z-score)", "setting": "[18]", "result": 0.282},
      {"measurement": "glycan array binding signal (z-score)", "setting": "[19]", "result": 0.333},
      {"measurement": "glycan array binding signal (z-score)", "setting": "[20]", "result": 0.271},
      {"measurement": "glycan array binding signal (z-score)", "setting": "[21]", "result": 0.348},
      {"measurement": "glycan array binding signal (z-score)", "setting": "[22]", "result": 1.66},
      {"measurement": "glycan array binding signal (z-score)", "setting": "[23]", "result": 1.8},
      {"measurement": "glycan array binding signal (z-score)", "setting": "Gal(b1-6)Gal", "result": 11},
      {"measurement": "glycan array binding signal (z-score)", "setting": "Gal3S(b1-4)Glc", "result": -0.135}
    ]}
  ]
}
